Measured values: PMC5540273 (PLoS ONE, 2017)

Assays:
Conditions in all cases: concentration: 1 μM,replicates: in singlicate; n = 1
[1] = tested on: PRKD3
[2] = tested on: PRKG1
[3] = tested on: PRKG2
[4] = tested on: T1, PRKR
T1 construct: gene EIF2AK2

[5] = tested on: PRKX
[6] = tested on: PRP4
[7] = tested on: T2, PYK2
T2 construct: gene PTK2B

[8] = tested on: QSK
[9] = tested on: RAF1
[10] = tested on: RET
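Also: KINOMEscan kinase panel screen.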

Row | SMILES | %Inh [1] [%] | %Inh [2] [%] | %Inh [3] [%] | %Inh [4] [%] | %Inh [5] [%] | %Inh [6] [%] | %Inh [7] [%] | %Inh [8] [%] | %Inh [9] [%] | %Inh [10] [%]
1 | FC(F)(F)c1cc(Br)cc(Nc2nccc(-c3cnn4ncccc34)n2)c1 [GW810578] | 0 | 25 | 0 | 0 | 0 | 0 | 80 | 12 | 0 | 0
2 | CNC(=O)c1ccccc1Nc1nc(Nc2cccc(CS(C)(=O)=O)c2)ncc1C.O=CO [GSK1520489] | 13 | 0 | 8 | 28 | 0 | 82 | 99.5 | 22 | 2 | 100
3 | Cn1ccc2ncnc(Oc3ccc(NC(=O)Nc4cc(C(C)(C)C)on4)c(Cl)c3)c21 | 0 | 0 | 33 | 0 | 17 | 23 | 16 | 0 | 78 | 100
4 | O=C(NCC1CC1)c1ccc(-c2cc(C(=O)NC3CC3)ccc2F)cc1 [GW810445] | 0 | 0 | 0 | 0 | 0 | 16 | 0 | 0 | 0 | 4
5 | CN(c1ccc2c(c1)nc(NCc1ccc(F)cc1)n2C)c1ccnc(Nc2ccc(CS(C)(=O)=O)cc2)n1.Cl [GW813244] | 7 | 9 | 0 | 0 | 0 | 0 | 39 | 0 | 96.4 | 100
6 | CCOC(=O)N1CCC(n2cnc(-c3ccc(F)cc3)c2-c2ccnc(N)n2)CC1 [SB-219952] | 0 | 40 | 26 | 0 | 8 | 0 | 10 | 0 | 0 | 30
7 | CCn1c(-c2nonc2N)nc2cncc(CNC3CCNCC3)c21.Cl [SB-747651] | 50 | 74 | 86 | 0 | 55 | 20 | 0 | 1 | 97.5 | 5
